The list is not random: actives were taken first. Their share in the collection is about 2.8%.
SMARCA2 act – SMARCA2 function activation, primary screen; actives 1% (n = 370,000); MG213 cells, MMTV-luciferase reporter, dexamethasone, overnight; activation, % at 9.1 µM; AID 652017; in the data active = activation above about 7.8%;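 also: 0% = vehicle wells and 100% = reference activator wells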
bovine MsrA act – activators of bovine methionine sulfoxide reductase A. purified bovine MsrA, absorbance read-out. actives 0.3% (n = 360,000). activation, % at 10.6 µM. AID 602163; in the data active = activation above about 7.5%;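 also: 0% = vehicle and 100% = reference activator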
MsrA inhibitor – inhibitors of bovine MsrA; inhibition, % at 15.5 µM; purified bovine MsrA, absorbance read-out; AID 651718; actives 0.75% (n = 360,000); in the data active = inhibition above about 4.5%;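 also: 0% = vehicle wells with enzyme and 100% = reference inhibitor wells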
KLK7 zymogen act – proKLK7 (human) activation, primary screen; purified proKLK7, EDANS-DABCYL substrate fluorescence; 100% is mature enzyme control, 0% vehicle; activation, % at 7 µM; actives 0.9% (n = 370,000);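 active = activation above the mean of all tested compounds plus 3 SD, computed per campaign excluding outliers beyond control limits, cut at about 13% in these data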
Target sequence (P49862 whole entry, looked up): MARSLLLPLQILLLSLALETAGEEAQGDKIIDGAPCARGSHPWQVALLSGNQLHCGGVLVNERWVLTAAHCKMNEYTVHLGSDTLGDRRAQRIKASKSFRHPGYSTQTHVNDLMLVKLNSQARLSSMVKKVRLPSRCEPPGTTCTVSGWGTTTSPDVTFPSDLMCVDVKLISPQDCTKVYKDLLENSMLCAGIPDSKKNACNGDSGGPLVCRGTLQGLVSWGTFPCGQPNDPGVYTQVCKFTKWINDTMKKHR
proKLK7 act conf – proKLK7 activation, confirmation. shares compounds with KLK7 zymogen act. purified proKLK7, EDANS-DABCYL substrate fluorescence; scaled: vehicle 0, mature enzyme 100. activation, % at 7 µM. actives 68% (n = 3,200). AID 686949;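 active = activation, as change over the incubation, above the mean of all tested compounds plus 3 SD, cut at about 13% in these data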
EDANS-DABCYL int – optically interferes with EDANS-DABCYL signal, flagging KLK7 hits; shares compounds with KLK7 zymogen act; AID 686952; EDANS-DABCYL substrate fluorescence interference, no enzyme, 4 h; solvent 0%, active enzyme control 100%; activation, % at 7 µM; actives 80% (n = 3,200);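 active = activation above the all-compound mean plus 3 SD, ignoring values outside control-based bounds, cut at about 4.8% in these data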;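 also: value is the 4 h activation minus the activation read at time zero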
EDANS interf – counter-screen for kallikrein-7 activators: EDANS-DABCYL interference, dose response; EC50, µM; shares compounds with KLK7 zymogen act; EDANS-DABCYL peptide fluorescence interference, no enzyme; actives 20% (n = 250);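 active = compounds that raise the fluorescence signal in this interference counterscreen, with EC50 at or below 10 µM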;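 also: intact quenched peptide substrate alone read at 355 nm excitation and 520 nm emission; signal is fluorescence gain from T0 to T4 after four hours at room temperature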
* = called active by the depositor.

Screening O=C(NC(=S)Nc1ccccc1N1CCCC1)c1ccco1 returned SMARCA2 act -1, bovine MsrA act -3, MsrA inhibitor 0 and KLK7 zymogen act 1.
Screening O=C(C(=O)N1CCC(c2ccccc2)CC1)c1ccc(F)c(F)c1 returned SMARCA2 act -6, MsrA inhibitor 0 and KLK7 zymogen act 0.
For COC(=O)c1ccc2c(c1)C(C)(C)C(/C=C/c1ccccc1O)=[N+]2C the results were SMARCA2 act 0, bovine MsrA act 0, MsrA inhibitor 2, KLK7 zymogen act 32*, proKLK7 act conf 1 and EDANS-DABCYL int 0.
For COc1ccc(OC)c(S(=O)(=O)N2CCC(C(=O)NCC3COCCO3)CC2)c1 (stereo not given) the results were SMARCA2 act -3 and KLK7 zymogen act 0.
CCOc1ccccc1-c1cncc(NC)n1 was read as SMARCA2 act -2, bovine MsrA act -2, MsrA inhibitor 2, KLK7 zymogen act 25*, proKLK7 act conf 18* and EDANS-DABCYL int 16*.
CC[C@]12c3[nH]c4cc(-c5ccco5)ccc4c3CCN1C(=O)[C@@H](CC(=O)NCCCN(C)C)C[C@@H]2C(=O)N1CCN(C(=O)c2ccco2)CC1 was read as SMARCA2 act -1, bovine MsrA act -5, MsrA inhibitor 0, KLK7 zymogen act 84*, proKLK7 act conf 47* and EDANS-DABCYL int 63*.
O=[N+]([O-])c1ccc(NC2CCCC2)cc1 was read as SMARCA2 act 1, bovine MsrA act -6, MsrA inhibitor 0 and KLK7 zymogen act 0.
Screening COc1ccc(C(=O)Nc2ccc(NC(=O)c3ccco3)c(Cl)c2)cc1OC returned SMARCA2 act -2, bovine MsrA act -3, MsrA inhibitor 4, KLK7 zymogen act 16*, proKLK7 act conf 2 and EDANS-DABCYL int 4.
Screening COc1ccc(-c2c(C)oc3c(CN4CCOCC4)c(O)ccc3c2=O)cc1 returned SMARCA2 act 3, bovine MsrA act -4, MsrA inhibitor 2, KLK7 zymogen act 67*, proKLK7 act conf 24* and EDANS-DABCYL int 32*.
`CC(=O)Nc1cnc(-c2cccc(C(=O)N3CCOCC3)c2)cn1` gave SMARCA2 act -2, bovine MsrA act -3, MsrA inhibitor 1 and KLK7 zymogen act 0.
For O=Cc1ccc(OCc2ccccn2)cc1 the results were SMARCA2 act 1, bovine MsrA act -2, MsrA inhibitor 0 and KLK7 zymogen act 0.
For Cn1c(C(=O)N2CCOCC2)cc2c(=O)n3ccccc3nc21 the results were SMARCA2 act 0, bovine MsrA act -3, MsrA inhibitor 3, KLK7 zymogen act 61*, proKLK7 act conf 73* and EDANS-DABCYL int 84*.
`CNC(=O)c1c(Cl)cnn1-c1ccc(C)cc1` gave SMARCA2 act 2, bovine MsrA act -1, MsrA inhibitor 0 and KLK7 zymogen act 0.
Cc1cc(C)cc(Cn2cc(CN3CC(N4CCSCC4)CS3(=O)=O)nn2)c1 (stereo not given) was read as SMARCA2 act -4, bovine MsrA act -12, MsrA inhibitor 1 and KLK7 zymogen act 0.
`CCOC(=O)c1csc(NC(=O)C2CCCN(S(=O)(=O)c3cc(OC)ccc3OC)C2)n1` (stereo not given) gave SMARCA2 act -6 and KLK7 zymogen act 0.
Screening COc1ccc(/C=N/N=C2/NC(=O)C(CC(=O)NC(C)C)S2)cc1 (stereo not given) returned SMARCA2 act 1, bovine MsrA act -5, MsrA inhibitor 1 and KLK7 zymogen act 0.
COc1ccc(-c2cn3cccnc3n2)cc1F was read as SMARCA2 act 1, bovine MsrA act -4, MsrA inhibitor 4, KLK7 zymogen act 64*, proKLK7 act conf 78* and EDANS-DABCYL int 83*.
Screening CCOC(=O)c1cc2c(=O)n3ccccc3nc2n(CCCOC)c1=NC(=O)c1ccncc1 returned SMARCA2 act 1, bovine MsrA act -3, MsrA inhibitor -1, KLK7 zymogen act 18*, proKLK7 act conf 4 and EDANS-DABCYL int 4.
For CCOc1ccc(-n2nc3ccc(N)cc3n2)cc1 the results were SMARCA2 act -6, bovine MsrA act 0, MsrA inhibitor 2 and KLK7 zymogen act 7.
For Cc1cc(C)c(S(=O)(=O)NCc2ccccn2)cc1C the results were SMARCA2 act -3, bovine MsrA act -9, MsrA inhibitor 1 and KLK7 zymogen act -1.
For CC(C)C(=O)Nc1sc2c(c1-c1nc3ccccc3[nH]1)CCCC2 the results were SMARCA2 act 2, bovine MsrA act -3, MsrA inhibitor 2, KLK7 zymogen act 496*, proKLK7 act conf -8 and EDANS-DABCYL int 4.7*.
`Cc1c(OC(=O)CNC(=O)OC(C)(C)C)ccc2c3c(c(=O)oc12)CCC3` gave SMARCA2 act -3, bovine MsrA act -2, MsrA inhibitor 0, KLK7 zymogen act 418*, proKLK7 act conf 463* and EDANS-DABCYL int 485*.
`Cc1cc(-n2c(=O)c(C#N)cc3c(=O)n4ccccc4nc32)no1` gave SMARCA2 act 2, bovine MsrA act -1, MsrA inhibitor 2, KLK7 zymogen act 22*, proKLK7 act conf 30* and EDANS-DABCYL int 57*.
COCCN(CCOC)S(=O)(=O)c1ccc(C(=O)Nc2sc3c(c2C(N)=O)CCCCC3)cc1 was read as SMARCA2 act 3, bovine MsrA act -2, MsrA inhibitor 0, KLK7 zymogen act 19*, proKLK7 act conf 4 and EDANS-DABCYL int 21*.
Screening COc1ccc(-n2c(SC/C=C/c3ccccc3)nnc2-c2cccs2)cc1 returned SMARCA2 act -2 and KLK7 zymogen act 1.
For COC(=O)c1ccc(N2C(c3cc(OC)cc(OC)c3)=Cc3ccc(-c4ccc(C(N)=O)cc4)cc3C2CC(=O)C2CC2)cc1 (stereo not given) the results were SMARCA2 act -5, bovine MsrA act -13, MsrA inhibitor 4, KLK7 zymogen act 40*, proKLK7 act conf 57*, EDANS-DABCYL int 23* and EDANS interf >70.
Cc1cc2oc(C(=O)NCc3ccccc3)cc(=O)c2cc1C was read as SMARCA2 act -2, bovine MsrA act -10, MsrA inhibitor 0 and KLK7 zymogen act 0.
`COc1ccc(-c2cc(=O)oc3cc(OC(=O)C4CCCCC4)c(Cl)cc23)cc1` gave SMARCA2 act -6, bovine MsrA act -2, MsrA inhibitor 4, KLK7 zymogen act 64*, proKLK7 act conf 64*, EDANS-DABCYL int 37* and EDANS interf >70.
`CN1CCSc2ccc(C(=O)NCc3ccccc3)cc21` gave SMARCA2 act 0, bovine MsrA act 0, MsrA inhibitor 0, KLK7 zymogen act 43*, proKLK7 act conf 6 and EDANS-DABCYL int 24*.
For O=c1cc(-c2ccco2)oc2ccc(Cl)cc12 the results were SMARCA2 act 2, bovine MsrA act 0, MsrA inhibitor 2 and KLK7 zymogen act 0.

Source: PubChem BioAssay (The Scripps Research Institute Molecular Screening Center)
